What all share (assay type): functional
The target in test [1] is Solute carrier family 2, facilitated glucose transporter member 1 (Homo sapiens) (UniProt P11166). The test is described as follows: ST_JUDE_LEISH: Cytotoxicity at 2uM final concentration against transgenic Leishmania Mexicana promastigotes LmGLUT1 that are glucose transport deficient and complemented with the human glucose transporter GLUT1. Activity is measured by DNA content using SYBR green in vitro.

The target in test [2] is Hexose transporter 1 (Plasmodium falciparum) (UniProt O97467). The test is described as follows: ST_JUDE_LEISH: Cytotoxicity at 2uM final concentration against transgenic Leishmania Mexicana promastigotes LmPfHT that are glucose transport deficient and complemented with the Plasmodium falciparum hexose transporter. Activity is measured by DNA content using SYBR green in vitro.

Test [3] deals with Glucose transporter (Leishmania mexicana) (UniProt O61059). The test can be described thus: ST_JUDE_LEISH: Cytotoxicity at 2uM final concentration against transgenic Leishmania Mexicana promastigotes LmGT2 that are glucose transport deficient and complemented with the L. Mexicana glucose transporter 2. Activity is measured by DNA content using SYBR green in vitro.

Sequence of Solute carrier family 2, facilitated glucose transporter member 1 (Homo sapiens) (P11166 whole entry): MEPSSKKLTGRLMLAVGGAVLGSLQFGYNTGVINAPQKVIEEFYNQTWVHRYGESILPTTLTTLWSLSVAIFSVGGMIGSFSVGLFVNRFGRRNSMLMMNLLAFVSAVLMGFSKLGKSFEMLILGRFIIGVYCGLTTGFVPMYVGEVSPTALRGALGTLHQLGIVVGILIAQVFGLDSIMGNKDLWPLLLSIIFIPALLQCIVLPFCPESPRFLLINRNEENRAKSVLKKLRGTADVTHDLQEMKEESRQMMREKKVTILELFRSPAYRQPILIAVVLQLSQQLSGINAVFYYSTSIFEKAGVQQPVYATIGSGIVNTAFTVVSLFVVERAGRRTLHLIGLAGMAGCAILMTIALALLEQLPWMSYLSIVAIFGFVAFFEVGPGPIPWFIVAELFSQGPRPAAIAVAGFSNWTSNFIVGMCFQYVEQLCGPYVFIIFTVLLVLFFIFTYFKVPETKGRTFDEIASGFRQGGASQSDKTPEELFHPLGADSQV

Take `Cc1c(S(=O)(=O)Nc2ccc3nccc(N4CC(C)NC(C)C4)c3c2)sc2ccc(Cl)cc12` (stereo unspecified): the inhibition (usually the change of the read-out against control, counted positive when it falls) amounted to 5.22% in test [1], 6.03% in test [2] and 3.81% in test [3].

For the compound `Cc1ccc(Nc2nccc(Nc3ccc4c(C)n[nH]c4c3)n2)cc1F`, the inhibition in test [1] stood at 3.22%; in test [2], 4.19%; in test [3], 1.7%.

In the case of `COc1cc(C2=NN(S(=O)(=O)c3c(C)cc(C)cc3C)CCCC2)ccc1Cl`, the inhibition in test [1] was found to be 4.03%; in test [2] it was 3.46%; in test [3] it was 3.33%.

Regarding `Cc1c(Cc2ccccc2Br)cnc2nc(N)nc(N)c12`, the inhibition in test [1] came out at 9.6%; in test [2], 30.2%; in test [3], 14.2%.

Consider `Clc1ccc(CNCCCCCCCNCc2ccc(Cl)c(Cl)c2)cc1Cl`, for which the inhibition in test [1] is -1.86%; in test [2] it was -1.24%; in test [3] it was -0.86%.

Take `O=C(NCCCCN1CCC(c2ccc3c(c2OCc2ccncc2)CCCC3)CC1)c1ccc(NC(=O)c2ccc(Cl)cc2)cc1`: the inhibition turned out to be 2.33% in test [1], 2.42% in test [2] and 1.29% in test [3].

With `O=C(Nc1ccc(OC2CCN(Cc3ccc(F)cc3)CC2)c(Cl)c1)c1ccoc1`, the inhibition in test [1] came out at 2.65%; in test [2], 2.09%; in test [3] it was 3.99%.

Regarding `Cc1cccc2nc(-c3cccc(-c4cccc(NC(=O)NC5CC5c5ccccc5)c4)c3)[nH]c12` (stereo unspecified), the inhibition in test [1] was determined as 1.8%; in test [2], 2.2%; in test [3] it was 5.21%.

On to `CCOc1ccccc1C1C(C(=O)C(C)(C)C)N2c3ccc(Br)cc3C=CC2C12C(=O)c1ccccc1C2=O` (stereo unspecified), for which the inhibition amounted to 72.3% in test [1], 76.5% in test [2] and 57.1% in test [3].

For `O=C(/C=C/c1ccc(Cl)c(Cl)c1)NCCCCCN1CCC(NC(=O)NC2CCCCCC2)CC1`, the inhibition in test [1] is -0.58%; in test [2] it was 1.53%; in test [3] it was 0%.

With `COc1ccc2c(C)cc(NCCCN(C)C)nc2c1`, the inhibition in test [1] is 0.02%; in test [2], -0.64%; in test [3], -1.1%.

On to `O=C(Nc1ccc(Cl)cc1)c1cccc(S(=O)(=O)NC2CCN(CC3CCCCC3)C2)c1` (stereo unspecified), for which the figures for the inhibition in test [1], in test [2] and in test [3] were 9.12%, 8.41% and 4.13%, respectively.

For the compound `CN1CCC(C(=O)Nc2ccc(-c3cccc(-c4nc5cc(F)ccc5[nH]4)c3)cc2)CC1`, the inhibition amounted to 8.95% in test [1], 9.27% in test [2] and 8.51% in test [3].

Turning to `CCOC(=O)C1=C(C)N=c2sc(=Cc3cc(Cl)ccc3O)c(=O)n2C1c1cc(OC)c(OC)cc1Br` (stereo unspecified), the figures for the inhibition in test [1], in test [2] and in test [3] were 7%, 6.74% and 11.5%, respectively.

Consider `O=C(NCCCCN1CCC2c3cccc(O)c3CCC21)c1ccc(-c2ccccc2)cc1` (stereo unspecified), for which the inhibition in test [1] amounted to 6.05%; in test [2], 5.38%; in test [3], 3.69%.

On to `CCn1cnc2c(N3CCCS3(=O)=O)cc(C(=O)N[C@@H](Cc3ccccc3)[C@H](O)CNC(C)(C)c3cccc(C(F)(F)F)c3)cc21`, for which the inhibition in test [1] was 3.01%; in test [2] it was 2.45%; in test [3] it was 2.04%.

In the case of `CC1CCCN(Cc2c(O)ccc3c(O)c(-c4nc5ccccc5s4)c(=N)oc23)C1` (stereo unspecified), the inhibition in test [1] was 3.47%; in test [2], 8.25%; in test [3], 0.96%.

With `COc1ccc(C)cc1NC(=O)CSc1nc2cccnc2n1C1CCCCC1`, the inhibition was 5.9% in test [1], 4.88% in test [2] and 3.28% in test [3].

Turning to `O=C(NCC1CCC(C(=O)NCCc2ccc(Cl)c(Cl)c2)CC1)c1ccc(O)c(-c2ccc(Cl)c(Cl)c2)c1` (stereo unspecified), the inhibition in test [1] is -0.17%; in test [2], 0.8%; in test [3], 1.89%.

In the case of `CCOC(=O)c1ccc(OCCCCCCOc2ccc(Br)cc2)cc1`, the results for the inhibition in test [1], in test [2] and in test [3] were 1.32%, 4.52% and -0.5%, respectively.

For the compound `FC(F)(F)c1ccc(CNC2CCN(CC3CCCCC3)CC2)cc1`, the inhibition in test [1] came to 7.89%; in test [2] it was 7.71%; in test [3], 8.5%.

`O=S(=O)(Nc1cccc(CCN2CCC(N3CCCCC3)CC2)c1)c1ccc(Oc2ccccc2)nc1`: the values for the inhibition in test [1], in test [2] and in test [3] were 3.37%, 4.85% and 5.38%, respectively.

(Values after ChEMBL document CHEMBL3433997, “St. Jude Leishmania screening dataset” (2016).)
